Measurements from PubChem BioAssay AID1159580 (chemical genetic matrix, 2015).
Hit rate of the full screen: of about 5,500 compounds, about 2,000 (36%) were called active. Inconclusive results (about 18%) are left out. Rule as the data show it: active = normalized growth mostly below about 0.91 (no sharp cut-off); inconclusive = no clear call, values can overlap the other calls; inactive = mostly above about 0.92. The list shows a part of the results.

Test: chemical genetic growth profiling, strain panel (AID 1159580);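 also: tested at 20 µM; growth read once vehicle control cultures reached saturation at 30 °C; 1 = growth at the plate median or of vehicle wells; lower values mean less growth of the strain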
Details: growth OD

Measured: normalized growth

COc1cc(/C=C/C(=O)O)cc(OC)c1OC
inactive: S. cerevisiae deletion strains, locus YJR043C, strain POL32, active compounds read low 0.999 | S. cerevisiae deletion strains, locus YJR066W, strain TOR1, active compounds read low 1.02 | S. cerevisiae deletion strains, locus YKL009W, strain mrt4, active compounds read low 1.03 | S. cerevisiae deletion strains, locus YKL068W, active compounds read low 1.02 | S. cerevisiae deletion strains, locus YKL085W, strain MDH1 (second series), active compounds read low 1.01 | S. cerevisiae deletion strains, locus YKL085W, strain MDH1, active compounds read low 1.01 | S. cerevisiae deletion strains, locus YKL160W, strain elf1, active compounds read low 0.985 | S. cerevisiae deletion strains, locus YKR001C, strain vps1, active compounds read low 1 | S. cerevisiae deletion strains, locus YKR026C, strain gcn3, active compounds read low 0.985 | S. cerevisiae deletion strains, locus YKR091W, strain srl3, active compounds read low 0.98 | S. cerevisiae deletion strains, locus YLL001W, strain dnm1, active compounds read low 0.969 | S. cerevisiae deletion strains, locus YLL026W, active compounds read low 0.995 | S. cerevisiae deletion strains, locus YLL041C, strain sdh2, active compounds read low 0.999 | S. cerevisiae deletion strains, locus YLR027C, strain aat2, active compounds read low 0.998 | S. cerevisiae deletion strains, locus YLR039C, strain RIC1, active compounds read low 1.04 | S. cerevisiae deletion strains, locus YLR058C, strain SHM2, active compounds read low 1.02 | S. cerevisiae deletion strains, locus YLR102C, strain apc9, active compounds read low 1.02 | S. cerevisiae deletion strains, locus YLR113W, strain HOG1, active compounds read low 1.03 | S. cerevisiae deletion strains, locus YLR221C, strain rsa3, active compounds read low 1 | S. cerevisiae deletion strains, locus YLR258W, strain gsy2, active compounds read low 0.993 | S. cerevisiae deletion strains, locus YLR262C, strain YPT6 (second series), active compounds read low 0.994 | S. cerevisiae deletion strains, locus YLR262C, strain YPT6, active compounds read low 1.01 | S. cerevisiae deletion strains, locus YLR268W, strain sec22, active compounds read low 1.02 | S. cerevisiae deletion strains, locus YLR320W, strain mms22, active compounds read low 0.995 | S. cerevisiae deletion strains, locus YLR330W, strain CHS5, active compounds read low 1.01 | S. cerevisiae deletion strains, locus YLR342W, strain FKS1 (second series), active compounds read low 0.999 | S. cerevisiae deletion strains, locus YLR342W, strain FKS1, active compounds read low 0.986 | S. cerevisiae deletion strains, locus YLR357W, strain rsc2, active compounds read low 0.993 | S. cerevisiae deletion strains, locus YLR370C, strain arc18, active compounds read low 0.992 | S. cerevisiae deletion strains, locus YLR371W, strain rom2, active compounds read low 1.06 | S. cerevisiae deletion strains, locus YLR384C, strain iki3, active compounds read low 0.986 | S. cerevisiae deletion strains, locus YLR418C, strain cdc73, active compounds read low 0.975 | S. cerevisiae deletion strains, locus YML016C, strain PPZ1, active compounds read low 1.01 | S. cerevisiae deletion strains, locus YML032C, strain rad52, active compounds read low 1.03 | S. cerevisiae deletion strains, locus YML120C, strain ndi1, active compounds read low 1 | S. cerevisiae deletion strains, locus YML124C, strain tub3, active compounds read low 1.02 | S. cerevisiae deletion strains, locus YMR058W, strain fet3, active compounds read low 0.997 | S. cerevisiae deletion strains, locus YMR078C, strain ctf18, active compounds read low 1.05 | S. cerevisiae deletion strains, locus YMR125W, strain sto1, active compounds read low 0.965 | S. cerevisiae deletion strains, locus YMR129W, active compounds read low 0.996 | S. cerevisiae deletion strains, locus YMR205C, strain PFK2, active compounds read low 0.984 | S. cerevisiae deletion strains, locus YMR223W, strain ubp8, active compounds read low 1.04 | S. cerevisiae deletion strains, locus YMR231W, strain pep5, active compounds read low 0.981 | S. cerevisiae deletion strains, locus YMR263W, strain SAP30, active compounds read low 1.01 | S. cerevisiae deletion strains, locus YMR307W, strain GAS1, active compounds read low 1.04 | S. cerevisiae deletion strains, locus YNL067W, strain RPL9B, active compounds read low 1.01 | S. cerevisiae deletion strains, locus YNL071W, strain lat1, active compounds read low 0.991 | S. cerevisiae deletion strains, locus YNL183C, strain NPR1, active compounds read low 1.03 | S. cerevisiae deletion strains, locus YNL209W, strain ssb2, active compounds read low 0.996 | S. cerevisiae deletion strains, locus YNL233W, strain BNI4, active compounds read low 0.999 | S. cerevisiae deletion strains, locus YNL248C, strain rpa49, active compounds read low 1 | S. cerevisiae deletion strains, locus YNL250W, strain rad50, active compounds read low 1.02 | S. cerevisiae deletion strains, locus YNL271C, strain bni1, active compounds read low 1.02 | S. cerevisiae deletion strains, locus YNL298W, strain CLA4, active compounds read low 1.03 | S. cerevisiae deletion strains, locus YNL307C, strain MCK1, active compounds read low 1.02 | S. cerevisiae deletion strains, locus YNL322C, strain KRE1 (second series), active compounds read low 0.99 | S. cerevisiae deletion strains, locus YNL322C, strain KRE1, active compounds read low 1.01 | S. cerevisiae deletion strains, locus YNR049C, strain mso1, active compounds read low 0.988 | S. cerevisiae deletion strains, locus YNR052C, strain pop2, active compounds read low 1.01 | S. cerevisiae deletion strains, locus YOL006C, strain TOP1, active compounds read low 1.04 | S. cerevisiae deletion strains, locus YOL012C, strain htz1 1.26 | S. cerevisiae deletion strains, locus YOL147C, strain pex11, active compounds read low 1.02 | S. cerevisiae deletion strains, locus YOR001W, strain rrp6, active compounds read low 1.03 | S. cerevisiae deletion strains, locus YOR061W, strain CKA2, active compounds read low 1.02 | S. cerevisiae deletion strains, locus YOR069W, strain VPS5, active compounds read low 1.01 | S. cerevisiae deletion strains, locus YOR070C, strain gyp1, active compounds read low 0.991 | S. cerevisiae deletion strains, locus YOR080W, strain dia2, active compounds read low 0.983 | S. cerevisiae deletion strains, locus YOR083W, strain WHI5, active compounds read low 0.972 | S. cerevisiae deletion strains, locus YOR106W, strain vam3, active compounds read low 0.961 | S. cerevisiae deletion strains, locus YOR136W, strain idh2, active compounds read low 1.01 | S. cerevisiae deletion strains, locus YOR144C, strain elg1, active compounds read low 1.01 | S. cerevisiae deletion strains, locus YOR184W, strain ser1, active compounds read low 1.04 | S. cerevisiae deletion strains, locus YOR231W, strain MKK1, active compounds read low 1.06 | S. cerevisiae deletion strains, locus YOR265W, strain rbl2, active compounds read low 0.983 | S. cerevisiae deletion strains, locus YOR270C, strain vph1, active compounds read low 0.998 | S. cerevisiae deletion strains, locus YOR290C, strain snf2, active compounds read low 0.954 | S. cerevisiae deletion strains, locus YOR316C, strain cot1, active compounds read low 1.02 | S. cerevisiae deletion strains, locus YPL051W, strain arl3, active compounds read low 1 | S. cerevisiae deletion strains, locus YPL078C, strain atp4, active compounds read low 0.987 | S. cerevisiae deletion strains, locus YPL106C, strain sse1, active compounds read low 0.972 | S. cerevisiae deletion strains, locus YPL240C, strain hsp82, active compounds read low 0.989 | S. cerevisiae deletion strains, locus YPL256C, strain CLN2, active compounds read low 0.999 | S. cerevisiae deletion strains, locus YPR119W, strain clb2, active compounds read low 1.03 | S. cerevisiae deletion strains, locus YPR141C, strain kar3, active compounds read low 1.03 | S. cerevisiae deletion strains, locus YPR163C, strain tif3, active compounds read low 1.03 | S. cerevisiae deletion strains, locus YPR167C, strain met16, active compounds read low 1.02 | S. cerevisiae deletion strains, strain wtn01, active compounds read low 1.01 | S. cerevisiae strains, strain wild type, active compounds read low 1.01
